Laboratory results taken from PubChem BioAssay (EPA / NIEHS).
Records with an inconclusive call do not appear. A structure can be active in one record and inactive in another. Active and inactive are the calls of the source. The calls were made as follows, unless noted: active = hit-call score of the fitted dose curve at least 0.9, where 1 is the maximum; inactive = score below 0.9.

What was measured:
[1] = read-out: Monokine induced gamma interferon (MIG), CXCL9 (gene 4283); test: BSK_3C_MIG: BioMAP Diversity Plus: 3C Assay for Monokine induced gamma interferon (MIG) Biomarker Activity (AID 2283021); conditions: primary human endothelial cells (HUVEC); actives raise or lower the signal;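 as to AC50: MIG protein level measured by immunoassay in the treated endothelial cultures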
Method in brief: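 Read-out is ELISA detection of MIG on human umbilical vein endothelial cells, taken 24 h after dosing. Gain or loss of signal was scored relative to DMSO controls using bidirectional curve fitting.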

[2] = target: human Vitamin D Receptor (VDR), VDR (gene 7421) (UniProt P11473); test: ATG_VDR_TRANS: Attagene TRANS-FACTORIAL HepG2 Assay for human Vitamin D Receptor (VDR) (AID 2283022; active = hit-call score of the fitted dose curve at least 0.9, where 1 is the maximum)
Method in brief: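 RT-PCR/capillary electrophoresis read-out of reporter mRNA induction in transiently transfected HepG2; 24 h dosing; chimeric NR-Gal4 (TRANS format); gain-of-signal fit against DMSO baseline.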

[3] = BSK_3C_SRB: Viability Assessment in the BioMAP Diversity Plus: 3C Assay (AID 2283023); conditions: primary human endothelial cells (HUVEC);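 also: fitted both ways against DMSO so a hit may be signal rise or drop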
Method in brief: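 HUVEC, 24 h post-dose; 10% TCA fix, 0.1% SRB stain, A560 nm. Bidirectional curve fit vs DMSO negative control.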

[4] = read-out: Matrix Metallopeptidase 1 (MMP1), MMP1 (gene 4312); test: BSK_BE3C_MMP1: BioMAP Diversity Plus: BE3C Assay for Matrix Metallopeptidase 1 (MMP1) Biomarker Activity (AID 2283024); conditions: primary human bronchial epithelial cells; actives raise or lower the signal
Method in brief: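 Human bronchial epithelial cells (BE3C system) exposed to compound for 24 h; MMP1 then quantified by ELISA. Activity was fitted in both directions relative to DMSO.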

[5] = BSK_3C_Vis: BioMAP Diversity Plus: 3C Assay for Morphology Visualization (AID 2283025); conditions: primary human endothelial cells (HUVEC);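 also: fitted both ways so gain or loss versus DMSO counts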;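 as to AC50: light microscopy image of cell morphology used as background control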
Method in brief: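 Chemicals were added to primary human umbilical vein endothelium, cells were incubated 24 h, and morphology was then visualized by light microscopy. Gain or loss of signal was fitted bidirectionally relative to DMSO.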

[6] = read-out: Pselectin, SELP (gene 6403); test: BSK_4H_Pselectin: BioMAP Diversity Plus: 4H Assay for Pselectin Biomarker Activity (AID 2283026); conditions: primary human endothelial cells (HUVEC); actives raise or lower the signal
Method in brief: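 ELISA read-out of P-selectin on human umbilical vein endothelium after 24 h of dosing. Values derive from bidirectional fitting relative to DMSO. Parallel SRB protein staining flagged overt cytotoxicity.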

[7] = BSK_4H_SRB: Viability Assessment in the BioMAP Diversity Plus: 4H Assay (AID 2283027); conditions: primary human endothelial cells (HUVEC);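 also: cells exposed to compound for 24 h before staining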;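 as to AC50: curves fitted both ways versus DMSO so AC50 may be loss or gain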
Method in brief: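 Human umbilical vein endothelial cells were dosed with chemical and, after 24 h, fixed with 10% TCA, stained with 0.1% sulforhodamine B, and read at 560 nm to give total protein as a cytotoxicity measure. Bidirectional fitting relative to DMSO control.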

[8] = BSK_BE3C_SRB: Viability Assessment in the BioMAP Diversity Plus: BE3C Assay (AID 2283028); conditions: primary human bronchial epithelial cells
Method in brief: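 Primary human bronchial epithelium; chemical dosing, 24 h; 10% TCA fix, 0.1% SRB stain, A560; bidirectional fit vs DMSO baseline.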

[9] = read-out: Thrombomodulin, THBD (gene 7056); test: BSK_3C_Thrombomodulin: BioMAP Diversity Plus: 3C Assay for Thrombomodulin Biomarker Activity (AID 2283029); conditions: primary human endothelial cells (HUVEC); actives raise or lower the signal
Method in brief: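 Read-out is ELISA of thrombomodulin on human umbilical vein endothelium 24 h after chemical dosing. Gain or loss of signal is scored relative to DMSO. Overt cytotoxicity is checked in parallel cultures by sulforhodamine B staining.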

[10] = read-out: Urokinase-type plasminogen activator receptor (uPAR), PLAUR (gene 5329); test: BSK_4H_uPAR: BioMAP Diversity Plus: 4H Assay for Urokinase-type plasminogen activator receptor (uPAR) Biomarker Activity (AID 2283030); conditions: primary human endothelial cells (HUVEC); actives raise or lower the signal
Method in brief: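 HUVEC, 24 h post-dose; uPAR by ELISA; bidirectional fit vs DMSO baseline.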

[11] = read-out: Vascular endothelial growth factor receptor 2 (Homo sapiens) (UniProt P35968); test: BSK_4H_VEGFRII: BioMAP Diversity Plus: 4H Assay for Vascular endothelial growth factor receptor 2 (VEGFR2) Biomarker Activity (AID 2283031); conditions: primary human endothelial cells (HUVEC); actives raise or lower the signal;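 as to AC50: cell-surface VEGFR2 protein level quantified by ELISA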
Method in brief: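 HUVEC (human primary), 4H system; 24 h post-dose; VEGFRII by ELISA; bidirectional curve fit vs DMSO baseline; gain or loss of signal scored.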

[12] = read-out: Human Leukocyte Antigen - DR isotype (HLADR), HLA-DRA (gene 3122); test: BSK_BE3C_HLADR: BioMAP Diversity Plus: BE3C Assay for Human Leukocyte Antigen - DR isotype (HLADR) Biomarker Activity (AID 2283032); conditions: primary human bronchial epithelial cells; actives raise or lower the signal
Method in brief: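 ELISA read-out of HLA-DR on human lung bronchial epithelial primary cells, measured 24 h post-dosing. Both increases and decreases were scored relative to DMSO vehicle.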

[13] = read-out: Vascular cell adhesion molecule 1 (VCAM1), VCAM1 (gene 7412); test: BSK_4H_VCAM1: BioMAP Diversity Plus: 4H Assay for Vascular cell adhesion molecule 1 (VCAM1) Biomarker Activity (AID 2283033); conditions: primary human endothelial cells (HUVEC); actives raise or lower the signal
Method in brief: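 ELISA read-out of VCAM-1 on human umbilical vein endothelium 24 hours after chemical dosing; gain or loss of signal was fitted relative to DMSO, with sulforhodamine B staining of parallel cultures flagging overt cytotoxicity.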

[14] = read-out: Interferon-gamma inducible Protein 10 (IP10), CXCL10 (gene 3627); test: BSK_BE3C_IP10: BioMAP Diversity Plus: BE3C Assay for Interferon-gamma inducible Protein 10 (IP10) Biomarker Activity (AID 2283034); conditions: primary human bronchial epithelial cells; actives raise or lower the signal
Method in brief: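 Chemical is dosed onto human lung bronchial epithelial primary cells, cultures are incubated 24 h, and IP-10 is then quantified by ELISA. Gain or loss of signal is fitted in both directions relative to DMSO.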

[15] = read-out: Monokine induced gamma interferon (MIG), CXCL9 (gene 4283); test: BSK_BE3C_MIG: BioMAP Diversity Plus: BE3C Assay for Monokine induced gamma interferon (MIG) Biomarker Activity (AID 2283035); conditions: primary human bronchial epithelial cells; actives raise or lower the signal
Method in brief: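 ELISA read-out of MIG in human lung bronchial epithelial primary cultures, 24 h post-dosing. Bidirectional curve fit vs DMSO baseline.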

[16] = read-out: Transforming growth factor beta 1 (TGFb1), TGFB1 (gene 7040); test: BSK_BE3C_TGFb1: BioMAP Diversity Plus: BE3C Assay for Transforming growth factor beta 1 (TGFb1) Biomarker Activity (AID 2283036); conditions: primary human bronchial epithelial cells; actives raise or lower the signal
Method in brief: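 Primary human lung bronchial epithelial cells; compound exposure 24 h; TGF-b1 by ELISA; bidirectional fit, DMSO baseline. Parallel SRB total-protein staining for cytotoxicity.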

[17] = read-out: Plasminogen activator inhibitor-1 (PAI1), SERPINE1 (gene 5054); test: BSK_BE3C_PAI1: BioMAP Diversity Plus: BE3C Assay for Plasminogen activator inhibitor-1 (PAI1) Biomarker Activity (AID 2283037); conditions: primary human bronchial epithelial cells; actives raise or lower the signal
Method in brief: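 Primary human lung bronchial epithelial cells; chemical dosing; 24 h; PAI-1 measured by ELISA; bidirectional fit referenced to DMSO as negative control.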

[18] = read-out: urokinase plasminogen activator (uPA), PLAU (gene 5328); test: BSK_BE3C_uPA: BioMAP Diversity Plus: BE3C Assay for urokinase plasminogen activator (uPA) Biomarker Activity (AID 2283038); conditions: primary human bronchial epithelial cells; actives raise or lower the signal
Method in brief: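 ELISA read-out of uPA in human lung primary bronchial epithelial cultures, 24 h post-dosing. Gain or loss of signal fitted bidirectionally relative to DMSO baseline; cytotoxicity checked in parallel cultures via SRB total protein stain.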

[19] = read-out: Urokinase-type plasminogen activator receptor (uPAR), PLAUR (gene 5329); test: BSK_BE3C_uPAR: BioMAP Diversity Plus: BE3C Assay for Urokinase-type plasminogen activator receptor (uPAR) Biomarker Activity (AID 2283039); conditions: primary human bronchial epithelial cells; actives raise or lower the signal
Method in brief: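 Human bronchial epithelial primary cells; chemical exposure 24 h; uPAR by ELISA; bidirectional fit vs DMSO control.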

[20] = read-out: Interleukin-6 (IL6), IL6 (gene 3569); test: BSK_CASM3C_IL6: BioMAP Diversity Plus: CASM3C Assay for Interleukin-6 (IL6) Biomarker Activity for (AID 2283040); conditions: primary human coronary artery smooth muscle cells; actives raise or lower the signal

Measured: AC50

Chain of human Vitamin D Receptor (VDR), VDR (gene 7421) (P11473 whole entry, looked up, the tested form may be a part): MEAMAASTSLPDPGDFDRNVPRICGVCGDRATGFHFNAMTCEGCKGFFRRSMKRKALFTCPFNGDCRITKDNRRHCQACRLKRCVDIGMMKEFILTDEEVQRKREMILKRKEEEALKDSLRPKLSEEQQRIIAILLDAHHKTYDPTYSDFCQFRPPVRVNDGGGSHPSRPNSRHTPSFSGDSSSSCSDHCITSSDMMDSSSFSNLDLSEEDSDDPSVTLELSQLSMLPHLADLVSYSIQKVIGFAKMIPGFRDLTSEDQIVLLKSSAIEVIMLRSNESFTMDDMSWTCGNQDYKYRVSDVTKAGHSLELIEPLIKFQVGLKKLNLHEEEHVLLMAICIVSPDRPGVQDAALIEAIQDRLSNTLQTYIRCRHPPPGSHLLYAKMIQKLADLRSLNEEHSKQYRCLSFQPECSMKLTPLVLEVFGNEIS

CC(C)CCCCCCOC(=O)c1ccccc1C(=O)OCCCCCCC(C)C
inactive: all assays above

O=C1C2(Cl)C3(Cl)C4(Cl)C(Cl)(Cl)C5(Cl)C3(Cl)C1(Cl)C5(Cl)C24Cl (stereo not drawn)
inactive: [2] | [9]
active: [1] 11.4 µM | [3] 5.96 µM | [4] 10.4 µM | [5] 5.21 µM | [6] 10.9 µM | [7] 6.58 µM | [10] 9.73 µM | [11] 5.18 µM | [12] 7.65 µM | [13] 8.36 µM | [14] 7.91 µM | [15] 9.37 µM | [16] 5.28 µM | [17] 8.29 µM | [18] 5.32 µM | [19] 6.12 µM | [20] 33.5 µM

O=C(O)C(F)(F)C(F)(F)C(F)(F)C(F)(F)C(F)(F)C(F)(F)F
inactive: [1] | [2] | [3] | [4] | [5] | [6] | [7] | [8] | [9] | [10] | [11] | [12] | [13] | [14] | [15] | [16] | [17] | [18] | [19] | [20]
active: [4] 13.6 µM

Oc1c(I)cc(I)cc1I
inactive: [2] | [9] | [15] | [16] | [18] | [20]
active: [1] 34.9 µM | [3] 10.3 µM | [4] 6.77 µM | [5] 13 µM | [6] 12.7 µM | [7] 20 µM | [10] 12.7 µM | [11] 12.5 µM | [12] 3.97 µM | [13] 20 µM | [14] 4.41 µM | [17] 1.83 µM | [19] 2.31 µM

CCCCCCCCC(=O)NCc1ccc(O)c(OC)c1
active: [7] 20 µM | [14] 20 µM | [17] 20 µM
not listed: [8]
inactive: all other assays above

ClCC(Cl)CCl
inactive: all assays above
